HepG2 tox: qHTS for Inhibitors of TGF-b: Cytotox Counterscreen; HepG2 CAGA-GFP viability, ATP luminescence, 18 h; AID 588856, 2011; Potency, µM (series often up to 46.1 µM), for the others: at the top dose activity change, negative = cytotoxicity, hits mostly cytotoxic; actives 0.76% (n = 410,000)
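CellTiter-Glo luminescence gave cytotoxicity after 18 hours at 37 degrees C. The cells were HepG2 CAGA-GFP in 1% FBS DMEM, stimulated with 500 pg/mL TGF-beta after compound addition. %Activity was normalised to no-cell wells (complete cell-killing) and DMSO (no toxicity), and curves were fitted and classified.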
ATXN2 expr inh: Primary qHTS for Inhibitors of ATXN expression | Potency, µM (top dose mostly 57 µM), without a hit: at the top dose activity change, negative = inhibition, usual class: inhibitors | actives 0.72% (n = 360,000) | HEK-293 ATXN2-luciferase reporter, luminescence, 24 h; note: % is set by controls: 0 for no effect and ±100 for the full control effect; nearly all actives have a fitted effect of over 55% in size
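ATXN2-luciferase reporter cells (luciferase flanked by upstream and downstream ATXN2 gene portions) were treated 24 h at 37 °C with compounds at up to 57 uM. SteadyGlo luminescence gave expression; GF-AFC fluorescence gave viability.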
DT40 TDP1 CPT: qHTS for Inhibitors of human tyrosyl-DNA phosphodiesterase 1 (TDP1): qHTS in cells in presence of CPT; Potency, µM (series often up to 46.2 µM), for the others: top-dose activity change, negative = growth inhibition, most hits filed as inhibitors; chicken DT40 Tdp1-/-;hTDP1 cells + 20 nM CPT, ATP luminescence, 48 h; actives 12% (n = 420,000); note: % is set by controls: 0 for no effect and ±100 for the full control effect; nearly all actives have a fitted effect of over 55% in size
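Cell growth measured by CellTiter-Glo luminescence after a minimum 48 h, 37 C compound exposure with 20 nM CPT in Tdp1-knockout DT40 cells stably expressing hTDP1, seeded 400/well; qHTS titration format.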
DT40 TDP1 no CPT: qHTS for Inhibitors of human tyrosyl-DNA phosphodiesterase 1 (TDP1): qHTS in cells in absence of CPT. Potency, µM (top dose mostly 46.2 µM), without a hit: top-dose activity change, negative = growth inhibition, actives largely listed as inhibitors. DT40 Tdp1-/- hTDP1 cells, no CPT, ATP luminescence, 48 h. actives 15% (n = 420,000); note: % is set by controls: 0 for no effect and ±100 for the full control effect; nearly all actives have a fitted effect of over 55% in size
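Readout: luminescence from CellTiter-Glo after 30 min in the dark at RT. Cells: DT40 Tdp1-/- with stable hTDP1, 400/well. Exposure: compounds alone, ≥48 hr, 37 °C.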
ATXN viability: Viability Counterscreen for Primary qHTS for Inhibitors of ATXN expression. S2 cells (HEK-293 line with an ATXN2-luciferase reporter) viability, CellTiter-Fluor protease fluorescence, 24 h. actives 0.49% (n = 400,000). Potency, µM (series often up to 56.7 µM), most hits filed as cytotoxic; note: nearly all actives have a fitted effect of over 40% in size
TGFb inhibitor: qHTS for Inhibitors of TGF-b. HepG2 CAGA-GFP TGF-b/SMAD3 reporter, GFP fluorescence, 18 h; TGF-beta stimulated, 500 pg/mL final. Potency, µM (top dose mostly 46.1 µM), without a hit: at the highest dose activity, negative = inhibition, usual class: inhibitors. actives 1.2% (n = 410,000); note: % is set by controls: 0 for no effect and ±100 for the full control effect; nearly all actives have a fitted effect of over 65% in size
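HEPG2 CAGA-GFP, 1000 cells/well; 2 h settle, 37 C; cpd via pin tool; TGF-b 500 pg/mL final; 18 h, 37 C; GFP imaging ex488/em500-530; %Activity normalised to -TGF-b and +DMSO controls; CRC fit, curve class.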
* hit, by the source's call; i = inactive; ? = inconclusive; . = no result shown; [ ] = another dose, or the depositor's remark. Sampled rows, rich in hits. Any-hit rate of the full collection: about 17%. Calls come from the whole dose curve; as a rule, active = well fitted curve in the direction sought with a large enough effect; inconclusive = small, poorly fitted or top-dose-only effect, or another doubt; inactive = no such curve, though single readings can be large; an effect the other way counts as inactive or inconclusive. Potency is the fitted concentration of half-maximal effect.

SMILES	HepG2 tox	ATXN2 expr inh	DT40 TDP1 CPT	DT40 TDP1 no CPT	ATXN viability	TGFb inhibitor
O=C(Oc1ccc(-c2nnco2)cc1)c1cc(S(=O)(=O)N2CCOCC2)ccc1F	-26%	.	-7%	-27%	i	-13%
COc1ccc(CN(C(=O)c2ccc(C)cc2)C2CCS(=O)(=O)C2)cc1 (stereo not drawn)	-7%	6%	-3%	12%	i	1%
CCCN(CCC)CC(O)Cn1cc(/C=C/C(=O)c2ccc(Br)cc2)c2ccccc21 (stereo not drawn)	-35%	-2%	3.3µM*	4.6µM*	.	8%
COc1ccccc1CN(C(=O)Cc1cccs1)C(C(=O)NC1CCCC1)c1ccncc1 (stereo not drawn)	-2%	-19%	?	?	i	-1%
CC(=O)c1ccc(N2CCN(C(=O)CCCc3nc4ccccc4s3)CC2)cc1	-45%	-29%	12µM*	10µM*	i	-26%
Cc1ccc(-n2nnc3c(=O)oc4ccccc4c32)cc1	-10%	?	5.8µM*	21µM*	?	?
CCCCCCC(=O)NNC(=O)CC(=O)Nc1ccccc1C(=O)O	-23%	4%	-3%	0%	i	?
CC(C)(C)c1ccc(C(=O)NCC(c2ccco2)S(=O)(=O)c2ccccc2)cc1 (stereo not drawn)	-25%	?	18µM*	23µM*	?	-20%
CC(C)CCN1CCN(CCCn2cccn2)CC1CCO (stereo not drawn)	-3%	-10%	0%	20%	i	4%
C/C(O)=c1/cnc2nc3ccccc3n2c1=O	-5%	-5%	9%	-2%	i	0%
CC(=O)N1CCN(c2c(F)c(F)c(C(F)(F)F)c(F)c2F)CC1	-8%	-18%	?	15µM*	i	2%
O=C(Nc1ccc(Cl)cc1)Nc1nnc(SCc2ccccc2)s1	4%	0%	?	?	i	0%
COCCCn1c(SCC(=O)NC(C)C)nnc1-c1ccccc1	-26%	1%	?	23µM*	i	1%
Cc1occc1-c1nnc(SCC(=O)Nc2nccs2)n1CCc1ccccc1	3%	-19%	15µM*	18µM*	i	-8%
Cc1cccc(N2CCN(C(=O)c3cnn(-c4ccccc4)c3C3CCN(C(=O)OC(C)(C)C)CC3)CC2)c1C	-19%	.	?	16µM*	.	-15%
CC(=O)N(CCc1cccc(C)c1)Cc1cc2cc(C)ccc2[nH]c1=O	-30%	.	15µM*	?	i	1%
CCOc1ccc(CNCc2c(C(=O)O)n(Cc3ccc(C)cc3)c3cc(C)ccc23)cc1	-110%	?	?	?	.	?
CCN(CC(=O)Nc1ccc(OC)cc1)C(=O)c1cc(-c2cccs2)nn1-c1ccccc1	-21%	-11%	?	16µM*	?	10%
O=C(NNC(=S)Nc1ccc(C(=O)O)c(O)c1)c1ccncc1	-8%	?	-107%	-108%	i	-1%
CCOc1ccc(NC(=O)Cn2cc(C(=O)c3ccc(C)c(C)c3)c(=O)c3cc4c(cc32)OCCO4)cc1	-10%	7%	-10%	-17%	i	6%
O=C(CN(c1ccc(Cl)c(C(F)(F)F)c1)S(=O)(=O)c1ccccc1)Nc1cccnc1	-14%	?	?	7.3µM*	?	11µM*
CCOc1ccc(S(=O)(=O)N(C(=O)c2ccncc2)c2ccc3oc(C)c(C(=O)OC)c3c2)cc1	-22%	.	1µM*	0.92µM*	.	?
c1ccn2c(c1)nc1c2nc2ccccn21	-26%	25%	-26%	-24%	.	-21%
CC(C)CCCN1C(Nc2ccccc2)=NC[C@@H]1Cc1ccccc1	-17%	-12%	?	16µM*	?	-7%
CC1(Cc2ccccc2Cl)C(=O)Nc2cc(-c3ccccc3Cl)ccc21 (stereo not drawn)	18µM*	-22%	?	?	.	?
SMILES	HepG2 tox	ATXN2 expr inh	DT40 TDP1 CPT	DT40 TDP1 no CPT	ATXN viability	TGFb inhibitor
COc1cc2c3nnc(-c4ccc(F)cc4)c-3cn(Cc3ccccc3)c2cc1OC	-112%	16µM*	3.3µM*	5.2µM*	i	71%
CCOC(=O)[C@]12CCC=C1N(Cc1ccc3c(c1)OCO3)C(=O)[C@H](CC(=O)NCc1cccs1)C2	.	1%	?	?	i	.
COC(=O)[C@@]1(Sc2ccc(C)cc2)CC(=O)N[C@@H]1c1ccc(Br)cc1	.	19%	-24%	-29%	i	.
O=c1c2c([nH]c3ccccc13)CCCC2	8%	3%	?	8.2µM*	i	8%
CC1(c2cccc(Br)c2)NC(=O)N(CC(=O)Nc2ccc3c(c2)OCCO3)C1=O (stereo not drawn)	-22%	-19%	?	?	i	-22%
CC1(c2nnnn2-c2ccc3c(c2)OCCO3)CCC(=O)N1CCCN1CCOCC1 (stereo not drawn)	.	-11%	-2%	0%	?	.
c1cc2c(cc1C1CCCCC1)c1c3n2CCCNC3CCC1 (stereo not drawn)	13µM*	28µM*	7.3µM*	6.5µM*	.	0%
CCOc1cc(S(=O)(=O)NCCCn2ccnc2)ccc1Cl	-13%	-13%	?	-16%	i	-22%
Cc1ccc(-c2noc(CCCC(=O)Nc3cccnc3)n2)cc1	-27%	?	?	21µM*	?	7%
COc1ccc(-c2cnc3c(NC=O)cc(-c4ccccc4)cn23)cc1OC	-30%	-10%	0.92µM*	0.92µM*	?	-22%
C1=C(c2ccccc2)CCN(c2nc3ccccc3n3cnnc23)C1	-24%	2%	?	16µM*	i	-5%
